# Laboratory results taken from PubChem BioAssay AID2156 (Johns Hopkins Ion Channel Center, 2009).
# The whole screen tested about 310,000 compounds, of which about 3,400 (1.1%) were called active. The sample holds actives, similar compounds and a random draw of the others, so the mix is not that of the screen. Unmarked numbers belong to inactive results.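 The calls were made as follows: active = fluorescence ratio B-score at most minus 3 library SDs, with starting brightness B-score within 2 library SDs (cut at about -5.5 in these data); inactive = the rest, inconclusive results apart.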 Square brackets hold non-standard residues; d marks the D form. Peptide text beside a SMILES is read from it. * marks the point of attachment. ξ: configuration not given here. Cbz = O=C(OCc1ccccc1)*; ξL = CC(C)CC(N)C(=O)O; Bz = O=C(c1ccccc1)*; ξP = O=C(O)C1CCCN1
# Target: Potassium voltage-gated channel subfamily KQT member 2 (Rattus norvegicus) (UniProt O88943)
# Assay: KCNQ2 channel blockers in CHO-K1 cells – cell-based, FluxOR thallium flux, B-score, primary screen (AID 2156)
# Details: 20 min, at 10 µM; stronger effect = lower value
# Sequence of Potassium voltage-gated channel subfamily KQT member 2 (Rattus norvegicus) (O88943 whole entry, looked up): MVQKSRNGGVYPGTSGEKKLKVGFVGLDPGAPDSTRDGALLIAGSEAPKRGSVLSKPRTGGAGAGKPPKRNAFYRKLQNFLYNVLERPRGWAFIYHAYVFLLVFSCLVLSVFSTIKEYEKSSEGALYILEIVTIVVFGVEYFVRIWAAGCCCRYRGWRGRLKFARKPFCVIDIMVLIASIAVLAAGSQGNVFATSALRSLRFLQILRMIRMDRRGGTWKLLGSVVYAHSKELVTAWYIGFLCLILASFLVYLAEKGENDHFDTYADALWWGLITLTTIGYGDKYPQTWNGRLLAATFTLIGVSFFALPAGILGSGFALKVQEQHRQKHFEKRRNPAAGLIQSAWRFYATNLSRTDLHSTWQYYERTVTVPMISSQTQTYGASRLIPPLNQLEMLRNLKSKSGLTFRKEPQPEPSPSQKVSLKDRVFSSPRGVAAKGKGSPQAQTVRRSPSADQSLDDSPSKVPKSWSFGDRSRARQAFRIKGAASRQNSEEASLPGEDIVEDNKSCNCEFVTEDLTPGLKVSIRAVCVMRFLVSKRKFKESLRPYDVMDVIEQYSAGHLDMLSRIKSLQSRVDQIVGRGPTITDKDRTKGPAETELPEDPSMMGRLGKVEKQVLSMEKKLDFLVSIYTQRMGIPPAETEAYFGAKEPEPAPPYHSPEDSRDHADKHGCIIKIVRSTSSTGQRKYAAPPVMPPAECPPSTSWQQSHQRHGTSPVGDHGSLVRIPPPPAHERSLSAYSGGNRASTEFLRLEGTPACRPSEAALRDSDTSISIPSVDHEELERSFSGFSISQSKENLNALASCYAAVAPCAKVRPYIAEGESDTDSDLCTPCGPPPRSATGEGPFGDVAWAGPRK
row,Structure (SMILES),B-score
1,Cc1ccc(C(=O)c2c(NC(=O)c3ccccc3)sc(C)c2C)cc1,-7.48 (active)
2,Cc1ccc(C(=O)C(C)OC(=O)Cc2n[nH]c(=O)c3ccccc23)cc1C (centres undefined),inactive
3,CC(C)CN(C(=O)COC(=O)c1ccc2ccccc2c1)c1c(N)n(Cc2ccccc2)c(=O)[nH]c1=O,inactive
4,CC1CCC(NC(=O)C2c3ccccc3C(=O)N2Cc2ccc3c(c2)OCO3)CC1 (centres undefined),-6.13 (active)
5,O=C(NC(Cc1ccccc1)C(=O)N1CCCC1C(=O)O)c1ccccc1 (stereo not drawn) (Bz-Phe-Pro-OH; configuration not given here),-0.06
6,Cc1cccc(NC(=O)C2CCCN2S(=O)(=O)c2ccc(F)cc2)c1C (centres undefined),-3.21
7,CCc1noc(C)c1C(=O)N1CCCSC1=Nc1ccccc1OC,inactive
8,COc1ccc(NC(=O)N2CCCC2C(=O)NCc2ccccc2Cl)cc1 (centres undefined),-1.43
9,CN(CC(=O)Nc1ccccc1Cl)C(=O)c1ccccc1SCC(=O)N1CCCC1,-0.59
10,CC(=O)Nc1cccc(C(=O)OCC(=O)NCc2cc(C)c(O)c(C)c2)c1,inactive
11,Cc1ccc(NC(=O)NC(=O)N(C2CCCCC2)S(=O)(=O)c2ccccc2)cc1,-1.57
12,Cc1sc2nc(SCC(N)=O)n(C)c(=O)c2c1C,-0.14
13,COCCCN(C(=O)CSCc1ccc(C)cc1)c1c(N)n(Cc2ccccc2)c(=O)[nH]c1=O,inactive
14,CCOc1ccc(NC(=O)COc2ccc(C(=O)NC3CCCc4ccccc43)cc2OC)cc1 (centres undefined),inactive
15,CC1=NNC(=O)C1Cc1c(Cl)cccc1Cl (centres undefined),inactive
16,Cc1ccc(C(=O)CN2C(=O)NC3(CCc4ccccc43)C2=O)c(C)c1 (centres undefined),-1.41
17,COc1ccc(NC(=O)CN(C)C(=O)c2ccc(NC3CC3)c([N+](=O)[O-])c2)cc1,inactive
18,COc1cc(C(=O)NCC(=O)NCCSc2ccc(Br)cc2)cc(OC)c1OC,inactive
19,COc1cccc(COc2ccc(N(C)S(=O)(=O)c3ccccc3)cc2)c1,-8.25 (active)
20,CCN(C(=O)COC(=O)c1sccc1C)c1c(N)n(Cc2ccccc2)c(=O)[nH]c1=O,inactive
21,CCCCn1c(N)c(N(CC(C)C)C(=O)c2cnc(C)cn2)c(=O)[nH]c1=O,inactive
22,O=C1OC(c2ccc(Cl)cc2)=N/C1=C\c1cccnc1,-0.06
23,Cc1cccc(C(C)C)c1NC(=O)COC(=O)C1CC(=O)N(Cc2ccccc2)C1 (centres undefined),inactive
24,O=C(NC1CCCCC1)C1c2ccccc2C(=O)N1Cc1ccco1 (centres undefined),inactive

row,Structure (SMILES),B-score
1,Cc1ccc(Cc2nnc(SCC(=O)Nc3ccccc3C)[nH]c2=O)cc1,inactive
2,CC(=O)Nc1cccc(OCC(=O)/C=C2\N(C)c3ccccc3C2(C)C)c1,-6.18 (active)
3,Cc1ccc(N2C(=O)C3C(c4ccccc4)(C2=O)C3(c2ccccc2)c2ccccc2)cc1 (centres undefined),-9.48 (active)
4,CN1C(C(=O)NCC2CC2)CC2Cn3c(nc4ccccc43)C21 (centres undefined),inactive
5,CN1CCc2ccccc2C1Cc1ccccc1NC(=O)c1sc2ccccc2c1Cl (centres undefined),-6.56 (active)
6,Cc1ccc(N=C2SCCCN2C(=O)c2cccc(N3C(=O)CCC3=O)c2)cc1Cl,inactive
7,Clc1ccc(CSc2nnc(/C=C/c3ccccc3)o2)c(Cl)c1,-5.38
8,COc1cnn(-c2ccc([N+](=O)[O-])cc2)c(=O)c1Cl,-0.13
9,CSCc1cc(N(C)C)nc(SCc2ccc(Cl)cc2Cl)n1,-9.71 (active)
10,COc1cccc(N2CC(C(=O)NCc3n[nH]c(=O)c4ccccc34)CC2=O)c1 (centres undefined),inactive
11,CN(C1CCS(=O)(=O)C1)S(=O)(=O)c1ccc2ccccc2c1 (centres undefined),-0.6
12,Cc1csc2nc(O)c(C(=O)NCCN3CCOCC3)c(=O)n12,inactive
13,CC(C)CC(NC(=O)C1CCCN1C(=O)[C@@H](C)NC(=O)OCc1ccccc1)C(=O)NCC(N)=O (some centres undefined) (Cbz-[dA][ξP][ξL]G-NH2),inactive
14,COC(=O)c1ccc(N2CCOCC2)c(NC(=O)c2ccc(Br)o2)c1,inactive
15,Cc1ccc2c(c1)N(C(=O)CCC(=O)NCc1cccnc1)CCO2,-0.11
16,CCC(O)C1CCN(Cc2cn(-c3ccc(OC)cc3)nc2-c2cccc(F)c2)CC1 (centres undefined),inactive
17,CC(C)CN(C(=O)Cn1c(=O)cnc2ccccc21)C1CCS(=O)(=O)C1 (centres undefined),-1.5
18,COC(=O)c1sccc1NC(=O)c1cc(OC)c(OC)c(OC)c1,inactive
19,COc1ccc(OCCCC(=O)OC(C)C(=O)Nc2ccccc2[N+](=O)[O-])cc1 (centres undefined),-0.14
20,O=C(CCC1CCCCC1)Nc1cc(C(F)(F)F)ccc1N1CCOCC1,-0.87
21,COc1ccc(CCNC(=S)N2CCN(S(=O)(=O)c3ccc(F)cc3)CC2)cc1,-0.54
22,COc1ccc2sc(N(CCCN(C)C)C(=O)c3ccc(S(=O)(=O)N(C)C4CCCCC4)cc3)nc2c1,inactive
23,Cc1ccc(C(C(=O)NC2CCCC2)N(Cc2ccco2)C(=O)CCC(=O)Nc2ccccn2)cc1 (centres undefined),-1.92
24,COc1ccccc1-c1n[nH]c2c1[C@H](C)CC[C@H]2C(C)C,-10.1 (active)

row,Structure (SMILES),B-score
1,COc1ccc(C(=O)N(Cc2ccccc2)c2ccc(C)cc2)cc1S(=O)(=O)N1CCOCC1,-0.58
2,CCOc1ccc(/C=C/C(=O)N(CC)CC(=O)NCc2cccs2)cc1OC,inactive
3,CCOC(=O)c1sc(=NC(=O)c2ccc(Br)cc2)n(C)c1C,inactive
4,COc1cc(C(=O)N(C)Cc2cccc(OC)c2OC)ccc1OCC(=O)Nc1cccc(C(F)(F)F)c1,-4.11
5,C=CCOc1ccc(/C=C/C(=O)OCC(=O)NCC2CCCO2)cc1 (centres undefined),inactive
6,O=C(COc1ccccc1Cl)Nc1ccccc1C(=O)NC1CC1,inactive
7,CC(C)(C)N1CC(c2nc3ccccc3n2Cc2ccc(F)cc2)CC1=O (centres undefined),-5.93 (active)
8,Cc1ccccc1OCc1nnc(SCC(=O)N2c3ccccc3Sc3ccc(Cl)cc32)o1,-7.73 (active)
9,CCCn1nc(C(=O)NNC(=O)CSCC(=O)Nc2cc(C)on2)c2ccccc2c1=O,-2.13
10,CCOC(=O)C1CCc2nc3ccccc3c(=O)n21 (centres undefined),inactive
11,c1ccc(-c2nc(NCc3ccco3)c3ccccc3n2)cc1,-3.7
12,O=C(c1cc(C(=O)N2CCN(c3ccc(F)cc3)CC2)cc([N+](=O)[O-])c1)N1CCN(c2ccc(F)cc2)CC1,-5.93 (active)
13,CCc1ccccc1NC(=S)Nc1cc(OC)c(NC(=O)C(C)C)cc1OC,-0.92
14,O=C(Nc1ccccc1-c1ccccc1)c1ccccc1[N+](=O)[O-],-3.5
15,CC(=O)n1cc([C@H]2C=C(C(=O)N3CCOCC3)O[C@@H](OCc3ccc(CO)cc3)C2)c2ccccc21,-4.18
16,Cc1cccc(N=C2SC(C)CN2C(=O)CN2C(=O)NC3(CCCC3)C2=O)c1 (centres undefined),-1.04
17,O=[N+]([O-])c1cc(Cl)cc(/C=N/NC(=S)Nc2cc(S(=O)(=O)N3CCOCC3)ccc2Cl)c1O,-8.14 (active)
18,Cc1cc(Cl)c2oc(C(=O)NC(C)c3ccncn3)c(C)c2c1 (centres undefined),inactive
19,CCc1ccc2ncc(C(=O)c3ccccc3)c(N3CCOCC3)c2c1,-9.81 (active)
20,Cc1onc(-c2ccccc2Cl)c1C(=O)NCCn1ccc2ccccc21,-5.59 (active)
21,COc1cc(/C=C/C(=O)N2CCc3ccccc3C2)cc(OC)c1OC,inactive
22,CCOc1ccc(C(=O)Nc2cc(Cl)ccc2-n2cncn2)cc1OC,-0.08
23,Cc1cc2oc(=O)cc(CN3CCN(Cc4ccccc4)CC3)c2cc1C,inactive
24,Cc1ccc(CSCC(=O)N(C)CC(=O)Nc2ccc(C)cc2)cc1,inactive

row,Structure (SMILES),B-score
1,Cc1ccccc1NC(=O)Nc1ccccc1N1CCCCC1,inactive
2,CC1=CC(C)(C)Nc2ccc(OC(=O)C(Cc3ccccc3)N3C(=O)C4CCCCC4C3=O)cc21 (centres undefined),-7.42 (active)
3,CC(=O)Nc1ccc(NC(=O)CSc2nnnn2C2CCCCC2)cc1,-0.45
4,O=C(c1ccc(F)c(S(=O)(=O)N2CCOCC2)c1)N(CCc1ccccc1)Cc1ccccc1,-2.85
5,COc1ccc(CN(C)C(C)C(=O)NC2CCCc3ccccc32)cc1 (centres undefined),-6.8 (active)
6,COc1ccc(C2CC(c3cccs3)=NN2C(=O)CCC(=O)O)cc1OC (centres undefined),inactive
7,O=C(COC(=O)c1cccs1)Nc1ccccc1Cl,-0.17
8,CC(=O)N1N=C(c2ccncc2)OC1(Cc1ccccc1)Cc1ccccc1,-7.53 (active)
9,CCn1c(SC(C)C(=O)Nc2ccc(N3CCOCC3)cc2)nnc1-c1ccco1 (centres undefined),inactive
10,O=C(c1cncc(Br)c1)N1CCN(c2ccc([N+](=O)[O-])cc2)CC1,-4.15
11,O=C(Nc1ccc(S(=O)(=O)N2CCCCC2)cc1)C1CCN(C(=O)c2ccc(F)cc2)CC1,-0.91
12,CSc1ccccc1NC(=O)c1cnc2sc(C)cn2c1=O,inactive
13,COc1ccc2c(c1)C(=O)Nc1cc(Cl)ccc1N2,inactive
14,COc1cc(-c2n[nH]c(=S)n2Cc2ccccc2)cc(OC)c1OC,-0.07
15,CCOC(=O)N1CCC(N(CCOC)C(=O)Nc2ccc(C)c(C)c2)CC1,-7.75 (active)
16,CC(C)[C@H](NC(=O)OCc1ccccc1)C(=O)OCc1ccccc1,-7.34 (active)
17,COc1ccc(C(=O)OCC(=O)Nc2ccc3[nH]c(=O)[nH]c3c2)c(OC)c1OC,-0.64
18,O=c1[nH]c(CSc2ncc(-c3ccc(F)cc3)n2Cc2ccco2)nc2ccccc12,inactive
19,CCN(CC)c1ccc(S(=O)(=O)N2CCCCC2)cc1NC(=O)C1=COCCO1,-0.93
20,CCOC(=O)c1sc(=S)n2c1[nH]c(=O)c1ccc(C(=O)OC)cc12,inactive
21,CC(=O)c1c(C)[nH]c(C(=O)N2CCN(S(=O)(=O)c3ccc(F)c(F)c3)CC2)c1C,inactive
22,COc1ccc(CNC(=O)CNC(=O)c2sc3ccccc3c2Cl)cc1OC,inactive
